Screening data: PubChem BioAssay, National Center for Advancing Translational Sciences (NCATS)
A selection: hits, their analogues and other compounds. The true share with any hit is near 13%.
Pf growth 96h: Primary qHTS for delayed death inhibitors of the malarial parasite plastid, 96 hour incubation; Potency, µM (highest dose often 28.7 µM), hits mostly inhibitors; 6.9% of 320,000 active; AID 504834, 2011; P. falciparum luciferase reporter growth, 96 h
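P. falciparum expressing integrated firefly luciferase, in erythrocytes at 2% hematocrit, 0.05% parasitemia, incubated with compounds 96 h at 37 C, 5% CO2. Growth inhibition read as loss of luminescence; two-generation exposure targets delayed-death apicoplast inhibitors.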
Pf growth 48h: Primary qHTS for delayed death inhibitors of the malarial parasite plastid, 48 hour incubation | P. falciparum luciferase growth in erythrocytes, 48 h | Potency, µM (doses to about 28.7 µM), hits mostly inhibitors | 5.9% of 310,000 active
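A one-generation exposure of luciferase-tagged malaria parasites in RPMI 1640/Albumax erythrocyte culture, 37 C and 5% CO2. Inhibition is inferred from decreased luminescence after adding detection reagent.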
HCMV inh: qHTS Assay for inhibitors of the human cytomegalovirus (HCMV); HFF cells, HCMV-luciferase reporter, 72 h; stronger effect = lower value; activity change, negative = inhibition, % at 57.5 µM; 4.5% of 410,000 active; AID 1259415, 2018; in the data active means activity change below about -60%; inconclusive means no clear call, values can overlap the other calls; inactive means above about -39%
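Human foreskin fibroblasts infected with luciferase-reporter HCMV at MOI 1 PFU/cell, compounds at two doses. Luciferase measured 72 h post infection; normalized to buffer-only basal and Salinomycin (10uM) controls.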
HCV inh: qHTS Assay for Inhibitors of Hepatitis C Virus (HCV); Potency, µM (series often up to 41.8 µM), most hits filed as inhibitors; 3.4% of 340,000 active; Huh7.5.1 HCVcc-Cre infection, luciferase reporter, 44 h
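Reporter virus HCVcc-Cre (~0.5 moi) infects cells exposed to compound; seeding density 1,000 cells/well with 4 h settling beforehand. Luminescence, 15 sec read, taken 44 h post-infection following a 15 min RT substrate incubation.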
Numbers stand for hits; 0 = inactive; ? = inconclusive; - = no result given; [ ] = remark or other dose. Unless noted, the call rests on the fitted dose curve; in most records, active means well fitted inhibition curve with a large enough effect; inconclusive means small, poorly fitted or top-dose-only effect, or another doubt; inactive means no such curve, though single readings can be large or run the other way.

SMILES	Pf growth 96h	Pf growth 48h	HCMV inh	HCV inh
C[C@@H](CN1CCC[C@H]1CN1C(N)=NC[C@@H]1Cc1ccccc1)N1C[C@@H](Cc2ccccc2)N(CCc2ccc(Cl)c(Cl)c2)C1=N	-	-	-	0
CC(C)(C)C(=O)Cn1ncc(N2CCCC2)c(Br)c1=O	0	0	0	0
Cc1nnc(C)n1/N=C/c1c(O)ccc2ccccc12	0	0	0	0
COc1cccc(/C=N/NC(=O)C(=O)Nc2ccccc2OC(F)(F)C(F)F)c1O	0	?	-93.5	?
Cc1nc(NCC2CCCO2)c2oc3ccccc3c2n1 (centres undefined)	0	-	0	0
Cc1ccccc1C(=O)Nc1ccnn1C1CCN(CC2CC=CCC2)CC1 (centres undefined)	15µM	0	0	-
CCOC(=O)N1CCN(C(=O)c2cn(CC)c3ccc(S(=O)(=O)N4CCOCC4)cc3c2=O)CC1	4.7µM	0	0	0
CCCC(=O)Nc1nnc(SCC)s1	0	0	0	0
CCOc1ccc(N(CC(=O)NC2CCCCC2)S(=O)(=O)c2c(C)noc2C)cc1	0	0	0	0
Cc1cccn2c(=O)c(/C=C(\C#N)C(=O)NC3CCS(=O)(=O)C3)c(Oc3ccccc3Cl)nc12 (centres undefined)	?	4.7µM	0	0
Cc1ccc(C)c(NC(=O)N2CCC(N3CCN(Cc4ccc(F)cc4)C(=O)C3=O)CC2)c1	-	-	0	-
CC(=O)N(C)c1ccc(OCC(O)Cn2c(C)nc3ccccc32)cc1 (centres undefined)	?	?	0	11µM
Cc1cc(OCCOCCN(C)CCO)cc(C)c1Cl	?	?	0	?
Cc1cccc(NC(=O)c2ccc(C3SCC(=O)N3CCc3ccccc3)cc2)c1C (centres undefined)	8.28µM	-	-72.1	?
CSc1ccc(CCNC(=O)NCc2noc3ccccc23)cc1	-	-	0	-
Cc1ccc(N(CC(=O)N2CCc3ccccc32)C2=NC(=O)CS2)cc1	9.28µM	-	0	6.31µM
O=C(CNc1cccc(C(F)(F)F)c1)Nc1cccc(S(=O)(=O)N2CCCC2)c1	?	?	?	11µM
Cc1ccc(S(=O)(=O)N2[C@@H](Cc3ccccc3)CO[C@H]2CC(=O)c2ccccc2)cc1	-	-	-69.4	-
CCC(C(=O)N1CCN(c2cc(Cl)ccc2C)CC1)n1nc(C)n2c(cc3occc32)c1=O (centres undefined)	-	-	0	-
COc1ccc(S(=O)(=O)N2CCC(CN3C(=O)c4cccc5cccc(c45)C3=O)CC2)cc1	1.5µM	?	0	?
Cc1ccc(CNC(=O)c2cnn(-c3cccc(C)c3)c2C2CCN(C(=O)OC(C)(C)C)CC2)cc1	-	-	0	-
Clc1ccc(-c2cnc3n2CCCCC3)cc1	0	0	?	0
CCOc1ccc(CN2CCN(C(=O)c3cccc4ccccc34)CC2)cc1	?	?	?	7.1µM
COc1ccccc1S(=O)(=O)Cc1ccc(C(=O)N2CCN(c3cccc(Cl)c3)CC2)o1	0	11.7µM	-66.9	12.6µM
O=c1c([N+](=O)[O-])c(N2CCOCC2)c2ccccc2n1-c1ccccc1	0	0	0	0
SMILES	Pf growth 96h	Pf growth 48h	HCMV inh	HCV inh
CC(C)(C)c1cc(NC(=O)CCSc2nnc3ccccn23)cc(C(C)(C)C)c1	-	-	0	4µM
Cc1ccc(-n2cc(CNCC3CC(=O)N(C4CC4)C3)c(-c3cccc(C)c3)n2)cc1 (centres undefined)	12µM	?	?	0
C=CCn1c(SCc2csc(C)n2)nc2sc3c(c2c1=O)CCC(C)C3 (centres undefined)	?	11.7µM	0	?
Cc1ccccc1NC(=O)N(C(C)C)C(C)C	9.28µM	-	0	0
O=C(CSc1ccc(-c2cccnc2)nn1)Nc1ccccc1	12µM	0	0	?
O=C(Nc1ccccc1N1CCN(C(=O)c2ccccc2)CC1)c1ccc(Cl)cc1	0	?	0	?
COc1cc(-c2coc3c(C(=O)NCc4ccccc4)cccc23)ccc1O	-	-	0	-
O=C(CN1CCN(c2ccccn2)CC1)Nc1ccccc1Br	?	5.22µM	0	0
CCCCN(c1ccccc1)c1ncnc2nc[nH]c12	?	?	-	0
CCOc1ccc(NS(=O)(=O)c2ccc(NC(=S)NC(C)=O)cc2)cc1	3.7µM	?	-62	?
CCOc1ccc(/C=N/OCC(=O)NC(c2ccccc2)c2ccccc2)cc1	9.3µM	7.4µM	0	?
COc1cc(/C=C(\C#N)c2nc3ccccc3[nH]2)cc(Br)c1OCc1ccccc1	0	2.9µM	0	?
O=C(NCc1ccc(Cl)cc1)c1cnc2sc(N3CCCCCC3)nn2c1=O	-	-	0	-
COc1ccc(S(=O)(=O)N(CC(=O)N2CCN(c3ccccc3)CC2)c2ccccc2)cc1	?	-	0	?
Cc1ccc(C)c(NC(=S)N2CCC(NC(=O)c3ccco3)CC2)c1	0	0	0	0
COC(=O)C(c1ccccc1)(c1cn(C)c2ccc(OC)cc12)C(Nc1ccccc1)c1ccccc1 (centres undefined)	-	-	0	-
O=C(OCc1ccccc1)/C(=C/c1cccc2ccccc12)NC(=O)c1ccccc1	?	6.57µM	0	0
COCCNC(=O)Cc1c(C)c2c(cc(C)c3c(C)coc32)oc1=O	0	0[0.00184 µM]	0	0
CC(C)(C)C(=O)NC(c1ccccc1)c1c(O)ccc2ccccc12 (centres undefined)	?	4.7µM	?	?
CCOc1ccc(NC(=O)C(CC)n2nc(-c3ccc(C)c(C)c3)ccc2=O)cc1 (centres undefined)	-	-	0	-
S=C(Nc1cccc2ccccc12)NN1CCOCC1	?	0	0	0
CCCCC(CC)COC(=O)c1ccccc1C(=O)OCC(CC)CCCC (centres undefined)	0	?	0	5.62µM
Cc1ccc(OCC(=O)N(C)CC(=O)Nc2ccccc2Cl)c([N+](=O)[O-])n1	0	0	-84	0
O=C(O)Cc1sc(Nc2ccccc2Cl)nc1-c1ccccc1	-	-	-61	-
Cn1c(=O)oc2cc(S(=O)(=O)NCCC(=O)N3CCc4ccccc4C3)ccc21	-	-	0	0
COc1ccc(NC(=O)Cn2ccn(Cc3ccccc3)c(=O)c2=O)cc1Cl	-	-	0	-
Cc1nc2ccccc2n1C1CCN(CC(=O)Nc2ccccc2Br)CC1	0	11.7µM	?	?
COc1ccc(NC2C(c3ccc(OC)cc3)=Nc3ccccc3-n3nnnc32)cc1 (centres undefined)	-	-	0	-
